PHOSPHO1 block – PubChem AID 1565 | Phosphoethanolamine/phosphocholine phosphatase (Homo sapiens), Q8TCT1 | hit rate 1.1% among 290,000 | recombinant PHOSPHO1, absorbance phosphatase assay | inhibition, % at 13.3 µM; in the data active means inhibition above about 60%
Target sequence (Q8TCT1 whole entry, looked up): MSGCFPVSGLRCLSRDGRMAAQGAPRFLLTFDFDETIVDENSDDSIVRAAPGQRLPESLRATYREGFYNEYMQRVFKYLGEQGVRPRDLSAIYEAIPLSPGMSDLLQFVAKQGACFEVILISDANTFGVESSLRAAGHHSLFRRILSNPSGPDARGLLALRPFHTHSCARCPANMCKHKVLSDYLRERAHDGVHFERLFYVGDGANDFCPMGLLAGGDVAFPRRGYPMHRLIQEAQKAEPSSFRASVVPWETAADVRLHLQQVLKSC
Rtt109 Vps75 – inhibitors of C. albicans Rtt109/Vps75 HAT, primary screen, biochemical, ThioGlo CoA-SH fluorescence, plate reader. inhibition, % at 34.9 µM. AID 540336, 2011. hit rate 0.16% among 330,000. purified Rtt109/Vps75, 4 h;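 active means inhibition of at least 50% in every replicate; inconclusive means best replicate reaches 50% inhibition but some replicates fall short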
SKKanGAS inh – S. pyogenes SKKanGAS growth inhibitors in kanamycin, primary screen, streptokinase expression inhibitor project, SKKanGAS strain, BacTiter-Glo luminescence; 6 h; hit rate 1.3% among 300,000; inhibition, % at 7.5 µM;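 active means mean replicate score, as percent of positive control median, at least 50; inconclusive means mean below 50 but one replicate at or above 50; inactive means mean and every replicate below 50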;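 further: strain carries kanamycin resistance gene driven by streptokinase promoter and grows in 40 µg/ml kanamycin; loss of luminescence reflects streptokinase promoter inhibition or plain growth inhibition; 0% = median of DMSO wells and 100% = positive control at its reference dose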
TPT1 inh – Candida albicans TPT1 enzyme inhibitors, primary screen, biochemical, fluorescence polarization; tRNA 2'-phosphotransferase TPT1 (Candida albicans SC5314); recombinant caTPT1, FP RNA substrate dephosphorylation; inhibition, % at 5 µM; hit rate 0.81% among 300,000;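 active means inhibition above the mean of all tested compounds plus 3 SD, set per screening campaign, cut at about 24% in these data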;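 further: plate controls were DMSO alone for no effect and ferristatin control at 100 nM for full effect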
WT yeast gro inh – growth inhibition of WT strain, primary screen, mitochondrial fusion inhibitor project, WT and mutant strains, chemical genetic | mitochondrial fusion phenotypic screen | inhibition, % at 10 µM | hit rate 2.1% among 190,000 | AID 1362, 2008; in the data active means inhibition above about 58%; tested in S. cerevisiae
Platelet DG rel – inhibitors of platelet dense granule secretion, primary screen, cell-based, MLPCN, human platelets | inhibition, %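 (compounds screened at 7.5 µM in platelet-rich plasma)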 | human platelet-rich plasma, SFLLRN dense granule ATP release, luminescence | hit rate 0.22% among 300,000;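 active means mean replicate score, as percent of positive control, at or above 50; inconclusive means mean below 50 but at least one replicate at or above 50; inactive means mean and every replicate below 50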
TPT1 inh confirm – Candida albicans TPT1 inhibitors, confirmation, biochemical, fluorescence polarization, triplicate. inhibition, % at 5 µM. hit rate 74% among 2,400. AID 2149, 2009. shares compounds with TPT1 inh. recombinant caTPT1, RNase T1 coupled;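 active means inhibition above the primary screen limit, the mean inhibition of all tested compounds plus 3 SD, cut at about 25% in these data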
RNase T1 counter – RNase T1 inhibitors, counter-screen for TPT1 inhibitor project, biochemical, fluorescence polarization; RNase T1 cleavage, 1536-well; inhibition, % at 5 µM; hit rate 83% among 2,400; AID 2153, 2009; shares compounds with TPT1 inh;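 active means inhibition above the solvent-only control well mean plus 3 SD, limit set per screening run, cut at about 23% in these data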;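 further: plate controls were DMSO wells with enzyme for no effect and wells without RNase T1 for full effect; inhibitors block cleavage so intact labeled substrate keeps polarization high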
Target sequence (P00651 whole entry, looked up): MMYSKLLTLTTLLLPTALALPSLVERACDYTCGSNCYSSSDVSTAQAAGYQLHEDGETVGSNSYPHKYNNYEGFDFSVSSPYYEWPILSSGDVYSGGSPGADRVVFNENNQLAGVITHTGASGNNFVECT
Starred values were filed as active, the others as inactive; ? = inconclusive; . = not tested or not shown; + = active, no number. This is a sample that favours compounds with a hit; in the whole collection about 3.9% have one here.

SMILES | PHOSPHO1 block | Rtt109 Vps75 | SKKanGAS inh | TPT1 inh | WT yeast gro inh | Platelet DG rel | TPT1 inh confirm | RNase T1 counter
CSc1cccc(NC(=O)NCc2cccc(CNC(=O)Nc3cccc(SC)c3)c2)c1 | 30 | -6 | 4 | 51* | . | 10 | 4 | 6
C/C(=N\Nc1ccc([N+](=O)[O-])cc1)c1cc2ccccc2o1 | -39 | 6 | -2 | 111* | 23 | 3 | 111* | 113*
COc1ccccc1-n1cc([C@@H]2C[C@H]3CN(c4ccccc4)C(=O)[C@]34CCCN24)cn1 | 53 | -6 | 12 | 60* | 5 | 3 | 47* | 61*
CCOc1ccc(/C=N/NC(=O)Cc2csc(Nc3cccc(C(F)(F)F)c3)n2)c(OCC)c1 | -43 | -2 | 11 | -5 | 15 | -1 | . | .
CN(Cc1ccco1)S(=O)(=O)c1cc(F)ccc1CN1C(=O)c2cccnc2C1=O | -6 | -1 | 3 | -1 | . | -6 | . | .
COc1cc(/C=C2/C(=O)CNC2=O)ccc1O | 3 | . | -4 | 30* | -12 | 8 | 55* | 77*
COc1ccc(O)c(CN2CCN(CCCc3ccccc3)C(CCO)C2)c1 (centres undefined) | . | 14 | 2 | -5 | . | -2 | . | .
CNC(=O)c1[nH]cnc1C(=O)Nc1ccccn1 | 23 | 5 | 3 | 94* | -12 | -17 | 4 | 8
OC(CNCCc1ccccc1)COc1ccc(OCC(O)CNCCc2ccccc2)cc1 (centres undefined) | 40 | 15 | 5 | -2 | . | 6 | . | .
CCN(CC)c1ccc2cc(/C(N)=N/NC(=O)c3cccs3)c(=O)oc2c1 | 10 | . | 18 | 87* | . | -2 | 108* | 112*
CSCCC(NC(=O)COc1ccccc1)C(=O)N1CC(C)OC(C)C1 (centres undefined) | . | 5 | . | . | . | . | . | .
CCc1cccc(NC(=O)CCCn2nc(CC)n3c(cc4occc43)c2=O)c1 | 27 | 2 | 25 | 0 | . | -9 | . | .
S=c1[nH]nc(-c2cc(-c3ccccc3)n[nH]2)n1/N=C/c1ccc(Cl)cc1 | -40 | -16 | 56* | -1 | . | 5 | . | .
Cn1cccc1/C=C1\CC(C(C)(C)C)C/C(=C\c2cccn2C)C1=O (centres undefined) | 41 | 3 | 10 | 176* | 6 | 9 | 162* | 149*
CCN1CC2=C(OC(N)=C(C#N)C2c2cccs2)/C(=C\c2cccs2)C1 (centres undefined) | 11 | . | 1 | 26* | 20 | 6 | 14 | 21
Cc1ccc(/C=N/NC(=O)c2nnn(-c3nonc3N)c2CNc2ccccc2)cc1 | -4 | -6 | 9 | -1 | . | 6 | . | .
Cc1ccc(C(=O)CSc2cc(C)[nH]c(=O)n2)cc1 | 41 | 5 | 2 | 28* | . | 2 | 39* | 47*
COc1cc2cc(/C=C/C(=O)c3ccco3)c(Cl)nc2cc1OC | 6 | -2 | 3 | 33* | -5 | 0 | 47* | 56*
Cc1ccc(C(=O)N2CCN(C/C=C/c3ccccc3)CC2)cc1S(=O)(=O)N1CCOCC1 | . | -1 | . | . | . | . | . | .
CCOc1ccc(NC(=O)c2cccc(NC(C)=O)c2)cc1S(=O)(=O)N1CCCC1 | . | 8 | . | . | . | . | . | .
CC(=O)Nc1ccc(Br)c2ccccc12 | 13 | -3 | 2 | -2 | 2 | -2 | . | .
O=C(NC1CCN(c2ncccn2)CC1)c1ccccc1F | 18 | 16 | -3 | -3 | . | -4 | . | .
Cc1ccc([N+](=O)[O-])cc1S(=O)(=O)Nc1cccc(S(=O)(=O)Nc2ccccc2C(=O)O)c1 | . | -1 | . | . | . | . | . | .
CC(=O)Nc1ccc(/C=C2/Sc3ccccc3C2=O)cc1 | 3 | 0 | -9 | 44* | -15 | 8 | 43* | 51*
NC(=O)c1c(NC(=O)c2ccccc2)sc2c1CCC2 | . | -14 | 0 | 0 | . | 4 | . | .
SMILES | PHOSPHO1 block | Rtt109 Vps75 | SKKanGAS inh | TPT1 inh | WT yeast gro inh | Platelet DG rel | TPT1 inh confirm | RNase T1 counter
Cc1cc(CC(C)C)n(-c2nc3ccccc3c(=O)n2OCc2ccccc2)n1 | 30 | 4 | 19 | -2 | 65* | -2 | . | .
C/C(=N\NC(=O)c1cc(-c2cccc(OC(C)C)c2)nc2ccccc12)c1cccnc1 | 31 | -2 | 25 | . | . | 13 | . | .
COc1cc(C(=O)NCCCC2CCCC2)ccc1OC1CCN(C(C)=O)CC1 | . | 5 | -2 | . | . | -1 | . | .
Cc1cc(N2CCCC2)ccc1/C=C1/C(=O)N(C)C(=S)N1C | 38 | . | 21 | 73* | 11 | 4 | 67* | 76*
Cc1cc(/C=C2/SC(=O)NC2=O)c(C)n1-c1ccc(N2CCOCC2)cc1 | 4 | -4 | 90* | -5 | 11 | 0 | . | .
Cc1ccnc(NC(=O)c2ccc(S(=O)(=O)N3CCCC3)cc2)c1 | . | 10 | -3 | 0 | . | -9 | . | .
O=C(CN1CCc2ccccc2C1)Nc1ccccc1Cl | -6 | -10 | 8 | -1 | . | 12 | . | .
COc1cc(NC(=O)COC(=O)Cn2cnc3c2c(=O)n(C)c(=O)n3C)cc(OC)c1 | . | -2 | . | . | . | . | . | .
O=C1OC(c2cccs2)=N/C1=C\c1ccc(-c2cccc(Cl)c2)o1 | -3 | ? | 2 | 40* | 0 | 1 | 166* | 171*
Cc1cc(-n2nnc3ccccc32)nc2ccccc12 | 22 | 2 | 1 | -3 | -18 | 5 | . | .
N#C/C(=C\c1ccc(O)c(O)c1)C(=O)N1CCc2ccccc21 | . | 1 | . | 36* | . | . | 46* | 51*
NC(=S)N/N=C/c1ccc(-c2ccc(Cl)c(Cl)c2)o1 | 81* | 6 | -18 | 3 | 69* | 6 | . | .
Cc1cc(C(=O)c2cccs2)c(N)s1 | 11 | -8 | 0 | 35* | 45 | -1 | 40* | 49*
CN(C)c1nc(-c2ccccc2)ncc1S(=O)(=O)c1ccccc1 | 41 | -1 | -16 | 1 | 14 | 9 | . | .
O=C(CC1SC(N2CCCC2)=NC1=O)Nc1ccc(C(=O)NCc2ccc(F)cc2)cc1 (centres undefined) | . | 10 | . | . | . | . | . | .
Cc1ccc(/C=C/c2nc3ccccc3s2)s1 | 3 | 1 | 9 | 42* | 39 | 15 | 43* | 54*
CCN(CC)c1ccc(NC(=O)Cn2c(C(C)NC(=O)c3ccccc3)nc3ccccc32)cc1 (centres undefined) | 8 | -6 | -1 | 53* | -8 | 6 | 8 | 11
